Source: the supplement of paper PMC11732987, “Enantioselective OTUD7B fragment discovery through chemoproteomics screening and high-throughput optimisation” (Communications Chemistry, 2025)

Tests used:
Assay in all cases: log2 ratio of Biotin-Ahx-Ub-VS probe labelling (fragment/DMSO); higher = less target engagement (more negative = stronger competition), active = hit call of the paper (q ≤ 0.05, log2 ratio ≤ -1)
Conditions in all cases: compound concentration: 200 uM; treatment time: 3 h
USP42 = molecular target: T1, USP42 (UniProt Q9H9J4)
T1 sequence (whole entry): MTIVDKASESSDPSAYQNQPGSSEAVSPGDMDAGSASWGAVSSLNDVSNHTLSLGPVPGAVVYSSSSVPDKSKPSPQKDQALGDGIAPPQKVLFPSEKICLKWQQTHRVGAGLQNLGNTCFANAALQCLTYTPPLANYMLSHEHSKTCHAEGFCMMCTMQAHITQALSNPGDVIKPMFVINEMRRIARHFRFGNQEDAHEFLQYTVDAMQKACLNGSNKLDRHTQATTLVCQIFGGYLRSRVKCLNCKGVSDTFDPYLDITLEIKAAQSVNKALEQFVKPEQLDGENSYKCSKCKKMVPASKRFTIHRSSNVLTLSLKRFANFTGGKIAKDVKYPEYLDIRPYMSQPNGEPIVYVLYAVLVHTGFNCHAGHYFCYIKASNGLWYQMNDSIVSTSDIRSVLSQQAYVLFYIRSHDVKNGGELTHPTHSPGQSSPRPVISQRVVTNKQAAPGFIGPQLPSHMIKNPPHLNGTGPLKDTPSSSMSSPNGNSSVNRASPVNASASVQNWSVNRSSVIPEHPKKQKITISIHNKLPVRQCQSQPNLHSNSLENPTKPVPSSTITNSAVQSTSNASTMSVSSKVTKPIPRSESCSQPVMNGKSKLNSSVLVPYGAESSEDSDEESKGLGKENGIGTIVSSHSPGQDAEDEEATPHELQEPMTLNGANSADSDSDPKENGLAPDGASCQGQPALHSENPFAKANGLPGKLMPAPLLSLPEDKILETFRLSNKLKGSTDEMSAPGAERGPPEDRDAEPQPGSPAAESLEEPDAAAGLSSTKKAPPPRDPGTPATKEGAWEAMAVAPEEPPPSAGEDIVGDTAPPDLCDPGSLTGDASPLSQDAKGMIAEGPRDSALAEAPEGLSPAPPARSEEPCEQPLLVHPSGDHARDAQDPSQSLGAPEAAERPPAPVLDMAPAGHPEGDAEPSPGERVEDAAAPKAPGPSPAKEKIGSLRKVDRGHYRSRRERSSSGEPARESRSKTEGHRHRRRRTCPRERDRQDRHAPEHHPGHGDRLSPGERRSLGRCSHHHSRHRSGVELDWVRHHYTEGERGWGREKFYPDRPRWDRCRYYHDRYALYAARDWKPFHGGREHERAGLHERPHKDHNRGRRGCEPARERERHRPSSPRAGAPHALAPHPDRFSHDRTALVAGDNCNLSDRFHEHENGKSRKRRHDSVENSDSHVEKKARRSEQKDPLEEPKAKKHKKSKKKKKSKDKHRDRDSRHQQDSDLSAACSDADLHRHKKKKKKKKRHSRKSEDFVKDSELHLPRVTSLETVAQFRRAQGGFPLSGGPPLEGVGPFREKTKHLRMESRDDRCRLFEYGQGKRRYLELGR
Outline: (§1)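 HEK293T lysate, 495 µg per sample in Tris/CHAPS/IGEPAL buffer with protease inhibitors, was treated in triplicate with fragment at 200 µM or vehicle for 3 h and then with Biotin-Ahx-Ub-VS at 0.5 µM final for 1 h. Labelled DUBs were NeutrAvidin-enriched, digested with LysC and trypsin, and run by diaPASEF LC-MS/MS. Spectronaut label-free quantities were global-median-normalised, and values are average log2 fragment/vehicle ratios by unpaired t-test on proteins with ≥2 unique peptides.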

USP46 = USP46 (UniProt P62068)
Outline: as §1

USP47 = molecular target: T2, USP47 (UniProt Q96K76)
T2 sequence (whole entry): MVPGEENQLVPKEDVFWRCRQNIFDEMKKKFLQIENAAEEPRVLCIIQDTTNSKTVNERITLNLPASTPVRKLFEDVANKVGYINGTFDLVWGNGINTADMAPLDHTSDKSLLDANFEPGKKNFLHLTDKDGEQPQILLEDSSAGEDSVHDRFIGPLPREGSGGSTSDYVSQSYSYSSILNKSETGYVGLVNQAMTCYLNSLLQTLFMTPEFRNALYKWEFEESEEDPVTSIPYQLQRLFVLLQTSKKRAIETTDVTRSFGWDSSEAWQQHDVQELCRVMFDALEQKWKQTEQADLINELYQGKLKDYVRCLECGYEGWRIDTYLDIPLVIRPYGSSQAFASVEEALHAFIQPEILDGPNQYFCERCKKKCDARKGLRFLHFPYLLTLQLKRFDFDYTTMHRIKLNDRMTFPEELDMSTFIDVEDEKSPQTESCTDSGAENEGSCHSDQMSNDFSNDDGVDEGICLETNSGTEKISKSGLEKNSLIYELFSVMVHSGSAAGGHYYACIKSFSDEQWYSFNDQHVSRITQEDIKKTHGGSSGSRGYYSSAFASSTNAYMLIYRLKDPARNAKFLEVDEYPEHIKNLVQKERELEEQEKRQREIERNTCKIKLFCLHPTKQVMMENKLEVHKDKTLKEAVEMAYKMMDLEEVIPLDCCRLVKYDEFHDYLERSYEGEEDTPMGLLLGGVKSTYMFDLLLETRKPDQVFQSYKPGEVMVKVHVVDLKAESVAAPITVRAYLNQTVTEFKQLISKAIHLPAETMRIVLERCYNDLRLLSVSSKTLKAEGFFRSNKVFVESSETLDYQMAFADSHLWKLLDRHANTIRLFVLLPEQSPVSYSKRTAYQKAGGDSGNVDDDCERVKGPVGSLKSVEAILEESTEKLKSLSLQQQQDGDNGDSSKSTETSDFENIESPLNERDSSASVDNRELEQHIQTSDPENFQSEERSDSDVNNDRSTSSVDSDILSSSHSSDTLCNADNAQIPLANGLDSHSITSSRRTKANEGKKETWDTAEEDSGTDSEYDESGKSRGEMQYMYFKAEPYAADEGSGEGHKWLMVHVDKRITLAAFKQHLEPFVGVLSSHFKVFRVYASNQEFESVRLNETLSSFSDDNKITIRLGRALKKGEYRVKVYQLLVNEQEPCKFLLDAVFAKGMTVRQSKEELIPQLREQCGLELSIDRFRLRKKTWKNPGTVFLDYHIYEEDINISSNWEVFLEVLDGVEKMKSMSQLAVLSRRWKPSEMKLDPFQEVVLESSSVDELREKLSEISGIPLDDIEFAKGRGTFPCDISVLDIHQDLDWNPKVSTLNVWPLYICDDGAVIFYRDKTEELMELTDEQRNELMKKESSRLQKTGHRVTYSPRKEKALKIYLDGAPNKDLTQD
Outline: as §1

USP48 = molecular target: T3, USP48 (UniProt Q86UV5)
T3 sequence (whole entry): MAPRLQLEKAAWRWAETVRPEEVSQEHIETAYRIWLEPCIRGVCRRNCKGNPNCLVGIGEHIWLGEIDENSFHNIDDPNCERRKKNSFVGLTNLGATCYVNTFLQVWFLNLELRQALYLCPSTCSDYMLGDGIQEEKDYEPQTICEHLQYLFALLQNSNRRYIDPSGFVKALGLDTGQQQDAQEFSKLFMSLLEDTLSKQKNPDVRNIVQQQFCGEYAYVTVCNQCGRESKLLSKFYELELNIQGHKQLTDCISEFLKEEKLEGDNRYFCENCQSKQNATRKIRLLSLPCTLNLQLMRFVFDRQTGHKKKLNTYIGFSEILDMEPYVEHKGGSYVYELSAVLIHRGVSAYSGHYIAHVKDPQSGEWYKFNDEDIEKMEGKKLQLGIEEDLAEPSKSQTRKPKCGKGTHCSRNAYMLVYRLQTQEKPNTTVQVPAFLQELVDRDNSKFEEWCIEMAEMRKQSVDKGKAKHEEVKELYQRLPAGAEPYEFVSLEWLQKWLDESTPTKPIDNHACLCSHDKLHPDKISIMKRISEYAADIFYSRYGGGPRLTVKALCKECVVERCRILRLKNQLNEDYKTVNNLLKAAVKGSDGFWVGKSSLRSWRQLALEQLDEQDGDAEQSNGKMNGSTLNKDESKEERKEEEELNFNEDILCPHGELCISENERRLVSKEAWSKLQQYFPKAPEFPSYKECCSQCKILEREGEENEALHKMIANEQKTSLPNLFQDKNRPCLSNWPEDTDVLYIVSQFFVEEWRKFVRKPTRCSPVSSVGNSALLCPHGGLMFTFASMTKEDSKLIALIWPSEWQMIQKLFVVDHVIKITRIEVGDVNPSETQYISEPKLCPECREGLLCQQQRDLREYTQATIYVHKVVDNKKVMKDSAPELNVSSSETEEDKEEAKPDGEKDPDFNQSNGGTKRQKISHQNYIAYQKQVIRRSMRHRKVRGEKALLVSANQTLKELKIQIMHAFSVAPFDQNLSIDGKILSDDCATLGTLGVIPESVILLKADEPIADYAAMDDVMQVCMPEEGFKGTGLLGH
Outline: as §1

USP5 = molecular target: T4, USP5 (UniProt P45974)
T4 sequence (whole entry): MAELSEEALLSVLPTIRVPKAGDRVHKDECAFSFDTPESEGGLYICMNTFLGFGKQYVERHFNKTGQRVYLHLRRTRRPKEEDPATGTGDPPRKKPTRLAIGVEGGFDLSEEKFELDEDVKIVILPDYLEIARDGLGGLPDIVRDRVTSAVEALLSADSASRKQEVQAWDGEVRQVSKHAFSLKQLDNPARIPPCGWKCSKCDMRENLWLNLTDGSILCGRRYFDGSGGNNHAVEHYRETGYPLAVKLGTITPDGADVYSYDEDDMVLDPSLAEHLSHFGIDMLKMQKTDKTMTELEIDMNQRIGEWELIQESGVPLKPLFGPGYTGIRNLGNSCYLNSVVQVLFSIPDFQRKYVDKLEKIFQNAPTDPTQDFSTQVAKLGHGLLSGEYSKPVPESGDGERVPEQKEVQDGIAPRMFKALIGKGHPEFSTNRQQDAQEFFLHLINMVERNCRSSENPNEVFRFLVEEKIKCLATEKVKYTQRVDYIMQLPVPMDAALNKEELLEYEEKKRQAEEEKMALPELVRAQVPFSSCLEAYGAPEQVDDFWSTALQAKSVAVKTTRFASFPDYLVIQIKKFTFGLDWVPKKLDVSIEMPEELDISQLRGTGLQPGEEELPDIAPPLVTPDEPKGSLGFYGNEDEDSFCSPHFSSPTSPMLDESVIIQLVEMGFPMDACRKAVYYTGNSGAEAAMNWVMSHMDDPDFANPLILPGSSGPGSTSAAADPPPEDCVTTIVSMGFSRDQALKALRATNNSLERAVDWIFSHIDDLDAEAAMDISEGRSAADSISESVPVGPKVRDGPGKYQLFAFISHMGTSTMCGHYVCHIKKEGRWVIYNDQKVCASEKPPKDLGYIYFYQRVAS
Outline: as §1

USP54 = USP54 (UniProt Q70EL1)
Outline: as §1

USP7 = USP7 (UniProt Q93009)
Outline: as §1

USP8 = molecular target: T5, USP8 (UniProt P40818)
T5 sequence (whole entry): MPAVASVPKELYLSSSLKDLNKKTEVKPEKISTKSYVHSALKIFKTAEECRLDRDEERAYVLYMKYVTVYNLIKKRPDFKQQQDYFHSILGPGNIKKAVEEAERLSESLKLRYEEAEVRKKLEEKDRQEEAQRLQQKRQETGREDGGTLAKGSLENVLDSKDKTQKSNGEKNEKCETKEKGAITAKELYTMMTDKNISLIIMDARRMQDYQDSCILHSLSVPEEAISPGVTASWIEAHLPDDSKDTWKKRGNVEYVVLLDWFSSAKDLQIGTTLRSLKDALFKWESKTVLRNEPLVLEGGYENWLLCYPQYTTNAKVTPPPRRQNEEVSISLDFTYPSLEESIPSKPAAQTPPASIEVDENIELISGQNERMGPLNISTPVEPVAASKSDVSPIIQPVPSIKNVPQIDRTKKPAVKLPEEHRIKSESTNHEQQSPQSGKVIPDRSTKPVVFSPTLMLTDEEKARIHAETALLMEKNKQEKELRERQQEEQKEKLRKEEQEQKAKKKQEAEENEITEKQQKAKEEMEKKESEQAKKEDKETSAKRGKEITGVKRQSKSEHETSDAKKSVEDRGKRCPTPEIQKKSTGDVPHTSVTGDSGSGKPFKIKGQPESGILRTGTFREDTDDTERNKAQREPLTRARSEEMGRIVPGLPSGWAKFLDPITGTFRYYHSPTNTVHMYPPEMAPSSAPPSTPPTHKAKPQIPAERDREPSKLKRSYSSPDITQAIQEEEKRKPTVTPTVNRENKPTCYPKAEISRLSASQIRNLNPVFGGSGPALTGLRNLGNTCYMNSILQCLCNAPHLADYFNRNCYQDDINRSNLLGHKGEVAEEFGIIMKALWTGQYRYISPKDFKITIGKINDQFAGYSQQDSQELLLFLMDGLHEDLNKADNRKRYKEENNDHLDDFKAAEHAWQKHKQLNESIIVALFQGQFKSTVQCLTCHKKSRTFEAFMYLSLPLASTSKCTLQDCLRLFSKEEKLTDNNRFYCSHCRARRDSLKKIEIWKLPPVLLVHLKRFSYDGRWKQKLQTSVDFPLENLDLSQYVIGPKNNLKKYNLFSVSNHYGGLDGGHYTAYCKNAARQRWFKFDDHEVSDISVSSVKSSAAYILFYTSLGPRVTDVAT
Outline: as §1

USP9X = USP9X (UniProt Q93008)
Outline: as §1

UniProt O00487 = molecular target: UniProt O00487
Outline: as §1

Measured: log2 ratio of Biotin-Ahx-Ub-VS probe labelling

Chain of USP46 (P62068 whole entry): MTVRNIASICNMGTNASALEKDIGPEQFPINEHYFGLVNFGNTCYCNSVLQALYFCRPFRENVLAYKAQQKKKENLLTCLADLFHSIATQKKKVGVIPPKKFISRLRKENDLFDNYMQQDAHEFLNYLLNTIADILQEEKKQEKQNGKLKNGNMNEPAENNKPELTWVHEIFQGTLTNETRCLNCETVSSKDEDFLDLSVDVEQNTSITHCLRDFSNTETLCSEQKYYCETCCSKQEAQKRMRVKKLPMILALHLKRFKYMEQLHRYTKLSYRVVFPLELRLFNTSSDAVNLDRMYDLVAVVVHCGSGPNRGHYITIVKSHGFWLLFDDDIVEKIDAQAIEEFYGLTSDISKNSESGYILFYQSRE
Chain of USP9X (Q93008 whole entry): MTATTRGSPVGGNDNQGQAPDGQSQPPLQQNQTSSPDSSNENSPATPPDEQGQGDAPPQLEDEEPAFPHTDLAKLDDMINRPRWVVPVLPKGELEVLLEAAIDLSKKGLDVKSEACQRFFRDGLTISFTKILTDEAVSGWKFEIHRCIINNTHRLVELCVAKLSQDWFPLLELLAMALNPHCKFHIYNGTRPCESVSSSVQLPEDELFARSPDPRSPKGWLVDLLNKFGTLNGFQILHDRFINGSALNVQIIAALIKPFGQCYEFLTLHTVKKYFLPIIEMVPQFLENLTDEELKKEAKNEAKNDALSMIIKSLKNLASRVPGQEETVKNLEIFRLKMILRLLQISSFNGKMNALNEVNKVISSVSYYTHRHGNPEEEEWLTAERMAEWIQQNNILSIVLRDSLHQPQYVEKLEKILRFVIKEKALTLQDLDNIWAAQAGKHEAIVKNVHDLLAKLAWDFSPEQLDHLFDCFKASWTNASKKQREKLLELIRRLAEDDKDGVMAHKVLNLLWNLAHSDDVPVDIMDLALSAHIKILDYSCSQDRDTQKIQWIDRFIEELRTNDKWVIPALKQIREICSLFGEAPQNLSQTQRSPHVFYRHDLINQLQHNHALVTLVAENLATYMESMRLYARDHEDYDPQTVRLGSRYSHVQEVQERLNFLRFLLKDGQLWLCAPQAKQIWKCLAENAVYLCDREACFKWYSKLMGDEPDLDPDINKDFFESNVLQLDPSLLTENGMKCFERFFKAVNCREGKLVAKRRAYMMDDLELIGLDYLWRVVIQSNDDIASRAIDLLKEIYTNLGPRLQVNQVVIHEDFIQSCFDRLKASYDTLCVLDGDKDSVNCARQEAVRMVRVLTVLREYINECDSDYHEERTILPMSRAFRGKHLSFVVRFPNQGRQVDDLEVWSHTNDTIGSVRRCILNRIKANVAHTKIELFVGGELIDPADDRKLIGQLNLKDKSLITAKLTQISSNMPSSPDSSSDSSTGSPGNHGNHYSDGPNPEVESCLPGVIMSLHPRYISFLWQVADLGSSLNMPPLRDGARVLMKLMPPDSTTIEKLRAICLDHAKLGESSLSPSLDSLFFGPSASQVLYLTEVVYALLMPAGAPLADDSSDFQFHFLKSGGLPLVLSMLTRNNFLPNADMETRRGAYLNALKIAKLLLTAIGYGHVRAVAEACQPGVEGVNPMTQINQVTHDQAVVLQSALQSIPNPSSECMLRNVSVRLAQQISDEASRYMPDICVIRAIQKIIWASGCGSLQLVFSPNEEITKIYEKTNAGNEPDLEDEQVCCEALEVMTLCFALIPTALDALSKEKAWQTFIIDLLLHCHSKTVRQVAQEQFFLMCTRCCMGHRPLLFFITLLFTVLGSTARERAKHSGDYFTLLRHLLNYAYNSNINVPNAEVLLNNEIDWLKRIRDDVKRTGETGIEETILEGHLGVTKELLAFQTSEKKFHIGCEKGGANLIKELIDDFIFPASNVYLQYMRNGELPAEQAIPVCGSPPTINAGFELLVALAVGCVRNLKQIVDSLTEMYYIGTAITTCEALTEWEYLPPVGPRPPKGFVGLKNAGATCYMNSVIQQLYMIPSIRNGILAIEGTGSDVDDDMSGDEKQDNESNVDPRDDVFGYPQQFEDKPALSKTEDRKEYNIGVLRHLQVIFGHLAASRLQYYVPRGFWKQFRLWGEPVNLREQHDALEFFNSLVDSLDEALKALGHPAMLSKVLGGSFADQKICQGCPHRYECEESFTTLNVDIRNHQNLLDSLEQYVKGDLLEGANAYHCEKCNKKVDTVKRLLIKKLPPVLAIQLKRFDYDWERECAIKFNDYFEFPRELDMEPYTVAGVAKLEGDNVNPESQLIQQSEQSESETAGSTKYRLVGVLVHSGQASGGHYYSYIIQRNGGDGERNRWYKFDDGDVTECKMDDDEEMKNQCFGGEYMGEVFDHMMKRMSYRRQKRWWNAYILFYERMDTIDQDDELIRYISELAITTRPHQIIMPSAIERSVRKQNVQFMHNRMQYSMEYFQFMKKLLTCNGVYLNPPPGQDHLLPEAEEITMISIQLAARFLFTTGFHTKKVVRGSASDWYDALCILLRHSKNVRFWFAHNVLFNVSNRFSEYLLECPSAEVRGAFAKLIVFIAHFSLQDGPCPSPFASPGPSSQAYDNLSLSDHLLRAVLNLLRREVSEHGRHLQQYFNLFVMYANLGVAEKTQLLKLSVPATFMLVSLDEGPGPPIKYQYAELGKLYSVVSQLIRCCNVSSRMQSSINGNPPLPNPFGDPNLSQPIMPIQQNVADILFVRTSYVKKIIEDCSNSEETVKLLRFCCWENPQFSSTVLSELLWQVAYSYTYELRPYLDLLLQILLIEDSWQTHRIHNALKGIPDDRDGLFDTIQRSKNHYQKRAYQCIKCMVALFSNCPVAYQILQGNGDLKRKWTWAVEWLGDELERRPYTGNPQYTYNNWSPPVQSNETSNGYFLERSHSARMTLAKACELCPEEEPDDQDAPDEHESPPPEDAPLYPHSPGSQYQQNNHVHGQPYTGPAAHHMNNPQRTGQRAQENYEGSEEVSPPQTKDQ
Chain of USP7 (Q93009 whole entry, looked up): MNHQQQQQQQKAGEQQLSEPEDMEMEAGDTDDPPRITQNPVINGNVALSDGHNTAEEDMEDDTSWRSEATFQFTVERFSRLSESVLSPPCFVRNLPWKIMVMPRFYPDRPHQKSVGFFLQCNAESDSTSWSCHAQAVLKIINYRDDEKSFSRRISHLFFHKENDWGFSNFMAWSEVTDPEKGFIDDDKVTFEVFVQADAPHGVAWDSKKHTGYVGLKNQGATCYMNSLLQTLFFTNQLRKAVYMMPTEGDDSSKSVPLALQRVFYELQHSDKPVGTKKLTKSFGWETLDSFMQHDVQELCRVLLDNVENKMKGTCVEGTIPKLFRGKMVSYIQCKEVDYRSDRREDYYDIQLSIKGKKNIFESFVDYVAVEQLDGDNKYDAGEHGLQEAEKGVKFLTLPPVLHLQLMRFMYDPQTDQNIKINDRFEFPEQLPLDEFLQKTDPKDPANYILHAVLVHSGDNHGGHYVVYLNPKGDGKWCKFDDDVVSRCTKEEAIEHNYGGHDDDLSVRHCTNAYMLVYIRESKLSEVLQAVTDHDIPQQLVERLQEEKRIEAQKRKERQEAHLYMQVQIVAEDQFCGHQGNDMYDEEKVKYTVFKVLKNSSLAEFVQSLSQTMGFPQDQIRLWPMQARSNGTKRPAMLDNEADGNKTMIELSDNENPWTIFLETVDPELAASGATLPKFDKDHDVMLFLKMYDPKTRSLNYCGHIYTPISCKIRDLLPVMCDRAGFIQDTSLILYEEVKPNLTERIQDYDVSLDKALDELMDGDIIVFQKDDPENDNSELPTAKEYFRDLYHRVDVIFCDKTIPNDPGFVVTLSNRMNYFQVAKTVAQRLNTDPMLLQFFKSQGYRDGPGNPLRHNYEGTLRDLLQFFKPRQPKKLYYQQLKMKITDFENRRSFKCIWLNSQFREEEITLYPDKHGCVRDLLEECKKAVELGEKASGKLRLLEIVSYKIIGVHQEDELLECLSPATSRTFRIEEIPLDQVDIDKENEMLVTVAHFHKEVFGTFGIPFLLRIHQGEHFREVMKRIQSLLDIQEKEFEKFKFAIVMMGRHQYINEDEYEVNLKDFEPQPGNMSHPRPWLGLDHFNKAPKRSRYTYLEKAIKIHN
Chain of UniProt O00487 (O00487 whole entry): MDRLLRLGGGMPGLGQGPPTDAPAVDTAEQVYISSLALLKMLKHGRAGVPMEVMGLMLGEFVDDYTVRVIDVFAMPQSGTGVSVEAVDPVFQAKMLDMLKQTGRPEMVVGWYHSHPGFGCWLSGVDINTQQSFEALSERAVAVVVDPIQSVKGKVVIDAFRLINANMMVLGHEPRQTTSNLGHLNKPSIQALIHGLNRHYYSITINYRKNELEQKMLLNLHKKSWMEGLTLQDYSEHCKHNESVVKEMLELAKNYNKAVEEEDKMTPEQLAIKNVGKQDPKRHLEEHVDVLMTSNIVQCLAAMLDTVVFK

Cc1nc(CN2CCCN(C(=O)CCl)CC2)no1.Cl
inactive: USP42 0.102 | USP46 0.0734 | USP47 -0.095 | USP48 0.261 | USP5 -0.016 | USP54 -0.482 | USP7 -0.0348 | USP8 0.237 | USP9X 0.101 | UniProt O00487 0.118
